# Data reported in PubChem BioAssay AID2629 (Broad Institute, 2010).
# “And” between values parts separate entries of the source, which are not always exact repeats. Identical values can stand only once. Hit rate of the full screen: of about 320,000 compounds, about 1,900 (0.59%) were called active. Cut-off read from the data, not from the text of the source: active = inhibition mostly above about 10% (no sharp cut-off); inactive = mostly below about 6.7%. Many of the other results were omitted from the sample, so actives are more common in it than they were.
# Molecular target: Protein LANA1 (Human herpesvirus 8 type P (isolate GK18)) (UniProt Q9QR71)
# Sequence (Q9QR71 whole entry, looked up): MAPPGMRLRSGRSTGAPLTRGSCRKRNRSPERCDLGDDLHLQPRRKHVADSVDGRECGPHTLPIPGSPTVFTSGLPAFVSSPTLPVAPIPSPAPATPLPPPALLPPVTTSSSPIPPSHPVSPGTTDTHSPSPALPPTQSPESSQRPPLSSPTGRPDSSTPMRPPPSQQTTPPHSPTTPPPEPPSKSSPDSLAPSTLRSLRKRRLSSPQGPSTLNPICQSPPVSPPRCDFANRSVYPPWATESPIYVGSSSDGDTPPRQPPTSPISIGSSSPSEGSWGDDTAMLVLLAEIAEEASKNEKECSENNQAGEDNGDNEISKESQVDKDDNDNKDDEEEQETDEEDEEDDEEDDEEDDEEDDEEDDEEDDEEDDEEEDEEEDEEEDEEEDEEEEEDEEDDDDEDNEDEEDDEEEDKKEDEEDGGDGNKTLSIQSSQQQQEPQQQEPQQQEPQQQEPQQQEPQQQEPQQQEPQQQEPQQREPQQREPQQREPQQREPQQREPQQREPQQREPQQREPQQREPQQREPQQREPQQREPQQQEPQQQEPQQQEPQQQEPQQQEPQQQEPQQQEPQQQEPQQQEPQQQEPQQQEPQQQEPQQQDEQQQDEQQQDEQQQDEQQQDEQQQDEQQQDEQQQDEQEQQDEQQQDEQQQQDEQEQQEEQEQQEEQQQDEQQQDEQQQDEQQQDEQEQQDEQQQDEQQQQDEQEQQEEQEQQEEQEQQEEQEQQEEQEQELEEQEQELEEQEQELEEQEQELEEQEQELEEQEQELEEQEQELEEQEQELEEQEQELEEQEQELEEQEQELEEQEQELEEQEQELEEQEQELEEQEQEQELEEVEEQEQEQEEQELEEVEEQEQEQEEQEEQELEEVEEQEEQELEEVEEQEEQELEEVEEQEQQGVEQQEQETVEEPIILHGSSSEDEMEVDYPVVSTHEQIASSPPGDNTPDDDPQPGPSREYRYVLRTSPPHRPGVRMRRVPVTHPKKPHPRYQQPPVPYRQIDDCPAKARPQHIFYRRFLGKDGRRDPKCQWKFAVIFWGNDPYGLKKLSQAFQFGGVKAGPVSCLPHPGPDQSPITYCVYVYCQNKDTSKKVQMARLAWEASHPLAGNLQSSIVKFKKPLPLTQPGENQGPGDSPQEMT
# Test: blockers of LANA interaction with H2A/H2B – biochemical, FP readout, HTS, primary screen (AID 2629)
# Settings: cell-free LANA-H2A/H2B peptide, fluorescence polarization, stronger effect = higher value, concentration not given here
row,SMILES,inhibition
1,O=C(O)Cc1ccc(NCc2ccccc2Cl)cc1,4.61% (inactive)
2,Cc1cccc(NS(=O)(=O)c2ccc(C)c(C(=O)NCc3cccnc3)c2)c1,-4.62% (inactive)
3,O=C(CSc1nc2ccccc2c(=O)n1-c1ccc(F)cc1)NC1CC1,0.0498% (inactive)
4,CCOC(=O)c1ccc(COC(=O)CCc2nc(-c3ccccc3)c(-c3ccccc3)o2)cc1,-6.88% (inactive)
5,COc1ccccc1Oc1ccc(S(=O)(=O)Nc2cccnc2)cc1,2.24% (inactive)
6,CC1CCN(CCCn2c(SCC(=O)NC3CCCC3)nc3ccccc3c2=O)CC1,2.87% (inactive)
7,COc1ccc(C(=O)/C=C/c2cccnc2)c(OC)c1,0.568% (inactive)
8,COc1ccc([N+](=O)[O-])cc1NC(=O)C(C)OC(=O)C1c2ccccc2Oc2ccccc21 (stereo not drawn),4.81% (inactive)
9,O=C(CN1C(=O)CCC1=O)Nc1ccc(S(=O)(=O)N2CCOCC2)cc1,1.75% (inactive)
10,CC(C)C(=O)NC(NC(=S)NC1CCS(=O)(=O)C1)C(Cl)(Cl)Cl (stereo not drawn),5.16% (inactive)
11,COc1ccc(S(=O)(=O)N(C)C[C@H]2Oc3c(NC(=O)Nc4ccc5c(c4)OCO5)cccc3C(=O)N([C@H](C)CO)C[C@@H]2C)cc1,16.9% (active)
12,CCSC1=NCCN1C(=O)c1ccc(S(=O)(=O)N(CC)CC)cc1,10.9% (inactive)
13,COc1ccc(S(=O)(=O)N2CCOCC2)cc1NC(=O)CSc1nnc(NC2CC2)s1,-4.5% (inactive)
14,CCc1cccc(NC(=O)CCCN2C(=O)C(c3ccccc3)Oc3cccnc32)c1 (stereo not drawn),3.46% (inactive)
15,c1ccc(CN=C2Nc3ccccc3CS2)nc1,-3.85% (inactive)
16,N#CCCn1ncc2ccccc21,4.72% (inactive)
17,COC(=O)c1ccc(CSc2ccc(S(=O)(=O)N3CCCCC3)cn2)cc1,-0.0946% (inactive)
18,COCc1ccc(C(=O)N2CCc3c([nH]c4ccccc34)C2c2ccccn2)s1 (stereo not drawn),183% (active)
19,C/C(CC(=O)Nc1cccc(F)c1)=N\NC(=O)C(=O)NC1CCCCC1,15.3% (active)
20,Cc1nnc(SC(C(=O)c2ccccc2)c2ccccc2)[nH]c1=O (stereo not drawn),-2.85% (inactive)
21,CCc1ccc(-c2nc(SCC(=O)NC3CCCC3)n[nH]2)cc1,1.39% (inactive)
22,C/C(=N/OC(=O)c1ccc(Br)cc1)c1ccc(C)cc1,4.46% (inactive)
23,COc1ccc(C(=O)NCCn2nc(C)cc2C)cc1OC1CCN(C(C)=O)CC1,0.74% (inactive)

row,SMILES,inhibition
1,O=C(NCc1ccco1)/C(=C\c1cccc([N+](=O)[O-])c1)NC(=O)c1ccco1,-1.25% (inactive)
2,O=C(N1CCCC1)C12CC3CC(C1)CC(C(=O)N1CCCC1)(C3)C2,15.6% (active)
3,Cc1occc1-c1nnc(SCC(=O)NC2CCCCC2)o1,14.3% (active)
4,Cc1coc2c1c(C)cc1oc(=O)c(CC(=O)NCC(=O)N[C@H](C(=O)O)C(C)C)c(C)c12,1.45% (inactive)
5,Cc1ccc(NS(=O)(=O)c2ccc(C(C)C)cc2)cc1S(=O)(=O)N1CCOCC1,-10.5% (inactive)
6,CSCCC(NS(=O)(=O)c1ccc(C)cc1)C(=O)N1CCCC1 (stereo not drawn),10.1% (active)
7,CSCC(NS(=O)(=O)c1ccc(C)cc1)C(=O)O (stereo not drawn),4.08% (inactive)
8,C=CCC[C@H](Cc1ccc(F)cc1)C(=O)OC[C@@H](Cc1c[nH]c2ccccc12)NC(=O)[C@H](CC=C)CC(=O)N[C@H](CO)Cc1ccccc1,145% (active)
9,CCc1nn(CCCN2CCN(c3cccc(Cl)c3)CC2)c(=O)n1CCOc1ccccc1,-0.456% (inactive) and 3% (inactive)
10,O=C(NCCc1ccc(F)cc1)c1ccc2nccnc2c1,7.1% (inactive)
11,O=C(Nc1ccccn1)C1CCN(S(=O)(=O)c2ccc3c(c2)OCCO3)CC1,35.5% (active)
12,O=C(O)CC(CC(=O)N1CCOCC1)c1ccccc1 (stereo not drawn),4.19% (inactive)
13,CNc1nccc(-c2ccc(Cl)cc2)c1C#N,-1.28% (inactive)
14,Cc1cccc(C2c3[nH]c4ccccc4c3CCN2C(=O)c2cc(-c3cccn3C)n[nH]2)n1 (stereo not drawn),1.43% (inactive)
15,CCOC(=O)N1CCN(C(=O)Cn2cnc3ccccc3c2=O)CC1,3% (inactive)
16,Cc1ccc(CNC(=O)c2c(-c3ccccc3)noc2C)cc1,-3.29% (inactive)
17,Cc1cc(C)c(C)c(S(=O)(=O)N[C@@H](C)C(=O)OC(C)C(=O)NC(N)=O)c1C (stereo partly drawn),0.241% (inactive)
18,CC(=O)Nc1ccc(S(=O)(=O)Nc2ccc(N3CCCCC3)cc2)cc1,0.693% (inactive)
19,Cc1ccc(C(=O)COC(=O)c2cccc(N3C(=O)c4c(C)nc5ccccc5c4C3=O)c2)cc1C,14.6% (active)
20,O=C(CNCc1ccc(F)cc1)Nc1ccccc1-c1ccccc1,-4% (inactive)
21,O=C(CCn1nnc2ccccc2c1=O)N[C@@H](Cc1c[nH]c2ccccc12)C(=O)O,-3.09% (inactive)
22,CCOc1ccc(CCNC(=O)Nc2ccccc2)cc1OCC,-1.38% (inactive)
23,Cc1ccc(NC(=O)c2sc3nc(N)c(C#N)cc3c2N)cc1,14.6% (active)

row,SMILES,inhibition
1,O=C(NCC1CCCO1)C1CCN(C2CCN(C(=O)C3CCCCC3)CC2)CC1 (stereo not drawn),0.649% (inactive)
2,O=C(CS(=O)(=O)c1cn(Cc2ccc(Cl)cc2)c2ccccc12)N1CCOCC1,0.389% (inactive)
3,COc1ccc(CNc2nc3c(c(=O)[nH]c(=O)n3C)n2Cc2ccccc2)cc1,1.42% (inactive)
4,O=C(c1cn2ccccc2n1)N1CCc2c([nH]c3ccccc23)C1c1ccccn1 (stereo not drawn),2.75% (inactive)
5,COc1ccc(N2CCN(C(=O)CCNC(=O)c3ccc(Br)cc3)CC2)cc1,-8.47% (inactive)
6,C=CCN(c1ccc(Cl)cc1)S(=O)(=O)c1cccc(C(=O)OCC(=O)N(C)C)c1,-2.64% (inactive)
7,C[N+](C)(C)CCNC(=O)c1cc[n+](Cc2ccccc2)c(/C=N/O)c1,-2.86% (inactive)
8,O=C(CN1CCc2ccccc2C1)Nc1cccc(S(=O)(=O)N2CCOCC2)c1,2.86% (inactive)
9,O=C1C2(c3ccccc3)CN(CCCO)CC1(c1ccccc1)CN(CCCO)C2,1.07% (inactive)
10,CC(O)c1ccc(OCCN(C)c2ccccn2)cc1 (stereo not drawn),0.184% (inactive)
11,NNC(=O)C1CC(O)CN1S(=O)(=O)c1ccc(Cl)cc1 (stereo not drawn),18% (active)
12,NC(N)=N/N=C/c1ccc(OCc2ccc(Cl)cc2Cl)cc1,0.216% (inactive)
13,O=C(c1ccc2c(c1)OCO2)N1CCOCC1,-0.497% (inactive)
14,Cc1ccc(S(=O)(=O)NC(C(=O)N2CCOCCOCCOCCOCC2)c2ccccc2)cc1 (stereo not drawn),-3.32% (inactive)
15,Cc1cccn2c(=O)c3cc(C(=O)NC4CCCCC4)sc3nc12,32.6% (active)
16,O=C(Nc1nnc(-c2ccccc2)o1)c1cc(-c2cccs2)nc2ccccc12,14.9% (active)
17,Cc1cccn2c(=O)c(/C=C(\C#N)C(N)=O)c(N3CCCCCC3)nc12,6.27% (inactive)
18,O=C(Nc1cccnc1)c1ccc(Cl)c([N+](=O)[O-])c1,-2.67% (inactive)
19,CCC(C)[C@H](NC(=O)N1c2ccccc2NC(=O)[C@@H]1C(C)C)C(=O)N[C@@H](Cc1ccccc1)C(=O)O (stereo partly drawn),0.386% (inactive)
20,O=C(COc1ccc(Cl)cc1)NCCSc1ccccc1,-4.08% (inactive)
21,CC(C)C(=O)Nc1ccc2c(c1)oc1ccccc12,0.3% (inactive)
22,COc1ccc(C)cc1NC(=O)CSc1ccc(Cl)cc1,-4.45% (inactive)
